# Legend:
# Experiment in all cases: DAPPL (digital affinity profiling via proximity ligation, sequencing); 10 mM Tris-HCl pH 7.5, 50 mM NaCl, 1 mM DTT, 4% glycerol, room temperature, 30 min; GST-TFs on glutathione beads, 16-mer random dsDNA library, 0.1% formaldehyde crosslink after washing; high values mean tight binding
# FLI1 = molecular target: T1, FLI1 (Homo sapiens, UniProt Q01543 1-452); details: protein: recombinant; tags: N-terminal GST; dsDNA, one strand shown
# T1 sequence: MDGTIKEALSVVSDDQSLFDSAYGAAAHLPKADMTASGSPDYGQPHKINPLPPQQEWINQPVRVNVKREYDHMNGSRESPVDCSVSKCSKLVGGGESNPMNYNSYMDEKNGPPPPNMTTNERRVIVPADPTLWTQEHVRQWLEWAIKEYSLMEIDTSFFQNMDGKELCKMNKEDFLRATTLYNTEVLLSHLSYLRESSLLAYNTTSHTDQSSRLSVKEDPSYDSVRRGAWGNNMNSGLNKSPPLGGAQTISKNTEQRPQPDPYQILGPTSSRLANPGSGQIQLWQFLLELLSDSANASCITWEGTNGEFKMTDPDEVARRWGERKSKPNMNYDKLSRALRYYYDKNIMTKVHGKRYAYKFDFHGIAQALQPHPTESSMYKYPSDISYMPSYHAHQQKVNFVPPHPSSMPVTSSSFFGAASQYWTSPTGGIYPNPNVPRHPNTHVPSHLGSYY
# Method in brief: (§1)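 Human transcription factors carrying a GST fusion were produced in yeast, bound to glutathione beads, tagged with DNA barcodes and pooled together with a tag-only sample. Each pool was held with 200 nmole of a random double-stranded 16-mer DNA library in Tris/NaCl/DTT/glycerol buffer for 30 min at room temperature, then washed, crosslinked in 0.1% formaldehyde, proximity-ligated with BsaI/T4 ligase (1 h, 37 °C), PCR-amplified and sequenced on an Illumina NextSeq500. Binding signal is the read frequency of each hexamer for a given factor divided by its frequency in the tag-only sample.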
# ELK1 = molecular target: T2, ELK1 (Homo sapiens, UniProt P19419 1-428); details: protein: recombinant; tags: N-terminal GST; dsDNA, one strand shown
# T2 sequence: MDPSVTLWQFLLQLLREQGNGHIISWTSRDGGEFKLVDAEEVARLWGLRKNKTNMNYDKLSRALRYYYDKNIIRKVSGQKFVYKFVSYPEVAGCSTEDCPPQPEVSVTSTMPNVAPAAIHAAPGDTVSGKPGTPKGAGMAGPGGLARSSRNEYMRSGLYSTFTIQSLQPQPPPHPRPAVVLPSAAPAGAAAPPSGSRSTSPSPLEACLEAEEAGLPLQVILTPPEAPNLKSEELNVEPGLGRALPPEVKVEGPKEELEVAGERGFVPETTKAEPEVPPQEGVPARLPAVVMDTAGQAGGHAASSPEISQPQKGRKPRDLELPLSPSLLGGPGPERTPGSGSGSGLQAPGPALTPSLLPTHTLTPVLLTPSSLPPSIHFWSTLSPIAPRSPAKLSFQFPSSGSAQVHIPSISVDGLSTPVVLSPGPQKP
# Method in brief: as §1
# GABPA = molecular target: T3, GABPA (Homo sapiens, UniProt Q06546 1-454); details: protein: recombinant; tags: N-terminal GST; dsDNA, one strand shown
# T3 sequence: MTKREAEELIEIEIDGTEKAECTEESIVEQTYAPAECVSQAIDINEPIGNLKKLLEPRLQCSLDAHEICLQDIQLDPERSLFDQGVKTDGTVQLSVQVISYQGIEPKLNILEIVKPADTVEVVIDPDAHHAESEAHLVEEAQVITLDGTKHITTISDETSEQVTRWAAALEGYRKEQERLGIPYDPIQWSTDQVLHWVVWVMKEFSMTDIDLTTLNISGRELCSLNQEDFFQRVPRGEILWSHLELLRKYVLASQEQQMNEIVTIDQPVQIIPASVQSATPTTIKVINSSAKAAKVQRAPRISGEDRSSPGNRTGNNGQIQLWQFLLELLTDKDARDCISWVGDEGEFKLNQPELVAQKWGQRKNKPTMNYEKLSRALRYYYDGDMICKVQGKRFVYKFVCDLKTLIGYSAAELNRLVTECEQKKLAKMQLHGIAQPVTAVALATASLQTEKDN
# Method in brief: as §1
# ERG = molecular target: T4, ERG (Homo sapiens, UniProt P11308 1-479); details: protein: recombinant; tags: N-terminal GST; dsDNA, one strand shown
# T4 sequence: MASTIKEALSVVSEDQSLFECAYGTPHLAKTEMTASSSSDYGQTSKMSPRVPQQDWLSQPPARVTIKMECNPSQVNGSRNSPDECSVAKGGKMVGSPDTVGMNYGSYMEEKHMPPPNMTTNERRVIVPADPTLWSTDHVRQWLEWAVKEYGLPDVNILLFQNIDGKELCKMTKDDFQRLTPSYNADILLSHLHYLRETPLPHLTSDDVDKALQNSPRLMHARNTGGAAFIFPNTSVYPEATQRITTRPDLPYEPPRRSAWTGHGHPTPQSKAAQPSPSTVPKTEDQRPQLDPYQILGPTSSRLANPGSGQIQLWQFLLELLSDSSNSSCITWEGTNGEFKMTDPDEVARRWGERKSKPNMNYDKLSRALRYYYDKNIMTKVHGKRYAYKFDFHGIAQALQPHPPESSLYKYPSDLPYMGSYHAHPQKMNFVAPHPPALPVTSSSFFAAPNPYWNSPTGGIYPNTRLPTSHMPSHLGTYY
# Method in brief: as §1
# ELF1 = ELF1 (Homo sapiens, UniProt P32519 1-619); details: protein: recombinant; tags: N-terminal GST; dsDNA, one strand shown
# Method in brief: as §1
# EHF = molecular target: T5, EHF (Homo sapiens, UniProt Q9NZC4 1-300); details: protein: recombinant; tags: N-terminal GST; dsDNA, one strand shown
# T5 sequence: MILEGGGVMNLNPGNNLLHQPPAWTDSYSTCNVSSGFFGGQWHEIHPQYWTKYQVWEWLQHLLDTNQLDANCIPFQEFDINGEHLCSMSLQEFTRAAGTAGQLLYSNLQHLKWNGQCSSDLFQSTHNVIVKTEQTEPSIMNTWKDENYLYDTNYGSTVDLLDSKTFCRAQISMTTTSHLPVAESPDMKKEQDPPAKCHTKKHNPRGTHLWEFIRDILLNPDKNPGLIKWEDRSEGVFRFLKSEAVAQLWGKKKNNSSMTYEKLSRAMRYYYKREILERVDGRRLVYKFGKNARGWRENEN
# Method in brief: as §1
# SPI1 = SPI1 (Homo sapiens, UniProt P17947 1-270); details: protein: recombinant; tags: N-terminal GST; dsDNA, one strand shown
# Method in brief: as §1
# SPIB = SPIB (Homo sapiens, UniProt Q01892 1-262); details: protein: recombinant; tags: N-terminal GST; dsDNA, one strand shown
# Method in brief: as §1
# ELK3 = molecular target: T6, ELK3 (Homo sapiens, UniProt P41970 1-407); details: protein: recombinant; tags: N-terminal GST; dsDNA, one strand shown
# T6 sequence: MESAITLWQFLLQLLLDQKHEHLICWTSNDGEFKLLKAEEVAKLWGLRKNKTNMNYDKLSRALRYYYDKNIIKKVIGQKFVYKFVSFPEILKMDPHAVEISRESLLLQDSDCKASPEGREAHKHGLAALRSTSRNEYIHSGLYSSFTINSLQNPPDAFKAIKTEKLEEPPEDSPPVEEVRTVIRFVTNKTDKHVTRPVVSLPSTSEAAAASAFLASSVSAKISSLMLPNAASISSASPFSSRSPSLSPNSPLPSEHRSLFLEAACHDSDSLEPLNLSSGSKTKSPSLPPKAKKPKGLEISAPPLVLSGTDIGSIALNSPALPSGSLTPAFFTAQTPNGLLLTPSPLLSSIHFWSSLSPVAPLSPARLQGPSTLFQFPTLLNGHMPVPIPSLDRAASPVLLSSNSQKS
# Method in brief: as §1
# FEV = molecular target: T7, FEV (Homo sapiens, UniProt Q99581 1-238); details: protein: recombinant; tags: N-terminal GST; dsDNA, one strand shown
# T7 sequence: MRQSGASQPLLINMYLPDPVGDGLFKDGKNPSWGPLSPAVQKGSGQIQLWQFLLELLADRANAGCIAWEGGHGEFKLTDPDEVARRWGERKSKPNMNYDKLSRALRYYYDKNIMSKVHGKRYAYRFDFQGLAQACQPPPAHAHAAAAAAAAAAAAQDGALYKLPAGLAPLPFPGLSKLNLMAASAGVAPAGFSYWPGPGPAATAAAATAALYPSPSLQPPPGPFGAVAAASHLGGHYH
# Method in brief: as §1
# ETV5 = ETV5 (Homo sapiens, UniProt P41161 1-510); details: protein: recombinant; tags: N-terminal GST; dsDNA, one strand shown
# Method in brief: as §1
# HSF1 = HSF1 (Homo sapiens, UniProt Q00613 1-529); details: protein: recombinant; tags: N-terminal GST; chain copies: 3; dsDNA, one strand shown
# Method in brief: as §1
# SPIC = molecular target: T8, SPIC (Homo sapiens, UniProt Q8N5J4 1-248); details: protein: recombinant; tags: N-terminal GST; dsDNA, one strand shown
# T8 sequence: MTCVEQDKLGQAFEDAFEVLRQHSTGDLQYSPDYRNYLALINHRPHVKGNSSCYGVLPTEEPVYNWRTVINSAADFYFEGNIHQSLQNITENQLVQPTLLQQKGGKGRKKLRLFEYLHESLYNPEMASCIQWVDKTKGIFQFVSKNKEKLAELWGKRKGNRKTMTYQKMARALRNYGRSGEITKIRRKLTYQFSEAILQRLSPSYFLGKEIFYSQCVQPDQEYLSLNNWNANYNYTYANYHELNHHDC
# Method in brief: as §1
# ELF4 = ELF4 (Homo sapiens, UniProt Q99607 1-663); details: protein: recombinant; tags: N-terminal GST; dsDNA, one strand shown
# Method in brief: as §1
# ELK4 = molecular target: T9, ELK4 (Homo sapiens, UniProt P28324-2 1-405); details: protein: recombinant; tags: N-terminal GST; dsDNA, one strand shown
# T9 sequence: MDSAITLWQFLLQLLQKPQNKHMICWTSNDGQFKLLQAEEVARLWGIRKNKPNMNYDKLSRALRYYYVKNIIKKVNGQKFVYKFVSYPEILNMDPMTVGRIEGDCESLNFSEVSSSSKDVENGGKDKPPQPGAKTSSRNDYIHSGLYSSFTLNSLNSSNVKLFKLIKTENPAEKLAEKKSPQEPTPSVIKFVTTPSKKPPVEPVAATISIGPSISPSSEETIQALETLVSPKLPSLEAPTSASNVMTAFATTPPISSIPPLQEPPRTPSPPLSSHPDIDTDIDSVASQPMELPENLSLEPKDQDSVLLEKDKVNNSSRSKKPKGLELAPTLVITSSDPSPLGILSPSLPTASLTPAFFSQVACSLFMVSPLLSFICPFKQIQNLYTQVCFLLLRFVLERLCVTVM
# Method in brief: as §1
# ETV2 = molecular target: T10, ETV2 (Homo sapiens, UniProt O00321 1-342); details: protein: recombinant; tags: N-terminal GST; dsDNA, one strand shown
# T10 sequence: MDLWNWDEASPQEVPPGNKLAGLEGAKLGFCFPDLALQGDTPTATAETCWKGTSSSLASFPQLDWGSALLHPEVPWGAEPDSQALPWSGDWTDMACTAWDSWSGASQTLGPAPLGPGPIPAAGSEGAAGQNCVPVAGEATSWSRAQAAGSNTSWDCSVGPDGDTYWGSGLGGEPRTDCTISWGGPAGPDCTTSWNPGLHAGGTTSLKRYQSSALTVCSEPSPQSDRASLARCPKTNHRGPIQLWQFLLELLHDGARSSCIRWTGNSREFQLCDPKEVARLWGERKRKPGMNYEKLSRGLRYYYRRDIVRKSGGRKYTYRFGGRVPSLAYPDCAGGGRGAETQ
# Method in brief: as §1
# ELF3 = molecular target: T11, ELF3 (Homo sapiens, UniProt P78545 1-371); details: protein: recombinant; tags: N-terminal GST; dsDNA, one strand shown
# T11 sequence: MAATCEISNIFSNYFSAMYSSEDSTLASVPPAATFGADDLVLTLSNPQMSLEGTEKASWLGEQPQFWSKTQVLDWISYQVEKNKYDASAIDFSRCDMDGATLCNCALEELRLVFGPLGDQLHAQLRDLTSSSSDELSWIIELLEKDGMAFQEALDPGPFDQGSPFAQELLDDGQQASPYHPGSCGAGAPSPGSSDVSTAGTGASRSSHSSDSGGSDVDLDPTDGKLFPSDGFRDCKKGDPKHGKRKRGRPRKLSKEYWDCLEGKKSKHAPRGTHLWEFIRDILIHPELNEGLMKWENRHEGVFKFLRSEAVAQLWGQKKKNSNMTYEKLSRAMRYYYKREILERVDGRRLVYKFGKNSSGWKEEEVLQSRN
# Method in brief: as §1
# ETV1 = ETV1 (Homo sapiens, UniProt P50549 1-477); details: protein: recombinant; tags: N-terminal GST; dsDNA, one strand shown
# Method in brief: as §1
# Sequence of HSF1 (Q00613 whole entry): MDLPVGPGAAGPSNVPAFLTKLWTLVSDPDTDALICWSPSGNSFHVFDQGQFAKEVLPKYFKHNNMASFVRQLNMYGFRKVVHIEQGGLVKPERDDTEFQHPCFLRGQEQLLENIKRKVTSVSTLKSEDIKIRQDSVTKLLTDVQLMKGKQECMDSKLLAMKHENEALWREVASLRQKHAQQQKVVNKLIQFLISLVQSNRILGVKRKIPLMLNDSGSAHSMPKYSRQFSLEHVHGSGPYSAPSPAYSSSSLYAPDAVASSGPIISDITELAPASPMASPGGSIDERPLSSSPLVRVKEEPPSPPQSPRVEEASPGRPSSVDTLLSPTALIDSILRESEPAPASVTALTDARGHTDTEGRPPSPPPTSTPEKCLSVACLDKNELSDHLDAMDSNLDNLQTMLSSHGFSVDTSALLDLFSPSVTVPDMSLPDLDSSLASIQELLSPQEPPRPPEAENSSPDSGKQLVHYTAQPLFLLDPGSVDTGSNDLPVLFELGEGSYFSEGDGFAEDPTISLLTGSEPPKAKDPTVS
# Sequence of ETV5 (P41161 whole entry): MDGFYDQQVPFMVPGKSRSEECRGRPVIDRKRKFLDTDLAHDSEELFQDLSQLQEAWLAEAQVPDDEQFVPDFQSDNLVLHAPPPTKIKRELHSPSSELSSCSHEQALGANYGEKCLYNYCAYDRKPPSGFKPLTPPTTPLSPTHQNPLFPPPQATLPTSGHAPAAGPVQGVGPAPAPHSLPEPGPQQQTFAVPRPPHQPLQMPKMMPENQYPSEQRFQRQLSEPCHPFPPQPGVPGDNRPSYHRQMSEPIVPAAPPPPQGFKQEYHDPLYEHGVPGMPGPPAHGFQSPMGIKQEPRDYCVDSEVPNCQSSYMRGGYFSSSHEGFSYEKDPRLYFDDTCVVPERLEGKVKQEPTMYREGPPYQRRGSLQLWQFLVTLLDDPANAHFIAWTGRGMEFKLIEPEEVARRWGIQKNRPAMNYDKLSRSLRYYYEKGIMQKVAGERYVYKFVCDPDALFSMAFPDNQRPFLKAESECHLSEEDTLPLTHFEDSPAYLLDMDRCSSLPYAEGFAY
# Sequence of ETV1 (P50549 whole entry): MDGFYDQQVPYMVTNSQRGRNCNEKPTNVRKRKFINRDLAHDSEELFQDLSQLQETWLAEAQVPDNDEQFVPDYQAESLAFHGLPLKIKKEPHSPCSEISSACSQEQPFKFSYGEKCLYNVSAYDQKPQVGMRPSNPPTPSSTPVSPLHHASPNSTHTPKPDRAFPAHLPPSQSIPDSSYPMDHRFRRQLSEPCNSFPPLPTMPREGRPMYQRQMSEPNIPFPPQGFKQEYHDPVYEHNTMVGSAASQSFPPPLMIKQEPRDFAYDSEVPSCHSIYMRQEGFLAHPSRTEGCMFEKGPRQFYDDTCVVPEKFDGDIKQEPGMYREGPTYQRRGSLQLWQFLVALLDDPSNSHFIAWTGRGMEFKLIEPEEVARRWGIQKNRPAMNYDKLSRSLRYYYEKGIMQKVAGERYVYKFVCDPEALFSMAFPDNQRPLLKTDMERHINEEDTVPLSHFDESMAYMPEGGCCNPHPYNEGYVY
# Sequence of SPIB (Q01892 whole entry): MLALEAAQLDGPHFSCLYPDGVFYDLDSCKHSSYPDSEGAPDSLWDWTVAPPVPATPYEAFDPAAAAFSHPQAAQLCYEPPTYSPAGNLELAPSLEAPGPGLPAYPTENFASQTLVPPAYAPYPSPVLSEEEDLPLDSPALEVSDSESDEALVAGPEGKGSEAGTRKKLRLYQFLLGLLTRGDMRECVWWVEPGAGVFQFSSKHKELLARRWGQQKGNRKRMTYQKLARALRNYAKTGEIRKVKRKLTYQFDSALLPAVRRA
# Sequence of ELF1 (P32519 whole entry): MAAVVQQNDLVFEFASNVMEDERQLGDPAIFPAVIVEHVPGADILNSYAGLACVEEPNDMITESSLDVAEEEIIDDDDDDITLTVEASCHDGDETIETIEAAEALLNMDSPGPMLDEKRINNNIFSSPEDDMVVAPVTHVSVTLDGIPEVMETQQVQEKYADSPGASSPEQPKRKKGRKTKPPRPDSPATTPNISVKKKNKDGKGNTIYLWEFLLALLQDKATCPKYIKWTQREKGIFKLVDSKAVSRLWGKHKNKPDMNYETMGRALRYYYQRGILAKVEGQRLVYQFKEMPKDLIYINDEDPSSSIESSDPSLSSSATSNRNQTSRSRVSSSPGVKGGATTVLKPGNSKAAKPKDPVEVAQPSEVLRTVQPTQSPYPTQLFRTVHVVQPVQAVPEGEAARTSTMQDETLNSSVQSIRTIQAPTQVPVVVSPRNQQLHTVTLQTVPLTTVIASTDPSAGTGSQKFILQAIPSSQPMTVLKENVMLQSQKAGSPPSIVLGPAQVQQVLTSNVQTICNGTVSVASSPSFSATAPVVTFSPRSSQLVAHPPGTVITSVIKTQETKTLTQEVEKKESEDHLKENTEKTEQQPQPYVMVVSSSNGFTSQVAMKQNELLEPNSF
# Sequence of ELF4 (Q99607 whole entry): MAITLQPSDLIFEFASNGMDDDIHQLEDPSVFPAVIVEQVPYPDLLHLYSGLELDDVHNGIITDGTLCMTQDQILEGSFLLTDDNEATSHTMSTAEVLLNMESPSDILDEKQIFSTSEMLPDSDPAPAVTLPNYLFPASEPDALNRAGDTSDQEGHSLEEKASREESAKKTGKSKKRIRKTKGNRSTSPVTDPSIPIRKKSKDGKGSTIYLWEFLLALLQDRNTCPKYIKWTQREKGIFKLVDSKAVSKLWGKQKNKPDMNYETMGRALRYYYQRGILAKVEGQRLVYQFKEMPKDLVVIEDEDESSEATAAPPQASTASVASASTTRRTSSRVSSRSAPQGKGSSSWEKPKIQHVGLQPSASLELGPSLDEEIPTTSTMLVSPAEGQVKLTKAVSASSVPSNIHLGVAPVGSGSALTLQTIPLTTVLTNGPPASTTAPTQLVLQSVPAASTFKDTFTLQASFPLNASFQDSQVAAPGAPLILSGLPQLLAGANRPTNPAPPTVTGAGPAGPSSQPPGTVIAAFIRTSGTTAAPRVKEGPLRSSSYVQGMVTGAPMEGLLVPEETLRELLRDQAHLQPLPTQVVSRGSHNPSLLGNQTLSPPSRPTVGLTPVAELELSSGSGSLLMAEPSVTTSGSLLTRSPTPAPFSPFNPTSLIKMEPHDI
sequence,measurement,setting,value
ACCGTC,binding signal,FLI1,"1.25 fold enrichment (6-mer frequency, TF over GST control)"
same,binding signal,ELK1,"1.21 fold enrichment (6-mer frequency, TF over GST control)"
same,binding signal,GABPA,"1.26 fold enrichment (6-mer frequency, TF over GST control)"
same,binding signal,ERG,"1.15 fold enrichment (6-mer frequency, TF over GST control)"
same,binding signal,ELF1,"1.19 fold enrichment (6-mer frequency, TF over GST control)"
same,binding signal,EHF,"1.07 fold enrichment (6-mer frequency, TF over GST control)"
same,binding signal,SPI1,"1.18 fold enrichment (6-mer frequency, TF over GST control)"
same,binding signal,SPIB,"1.09 fold enrichment (6-mer frequency, TF over GST control)"
same,binding signal,ELK3,"1.22 fold enrichment (6-mer frequency, TF over GST control)"
same,binding signal,FEV,"1.17 fold enrichment (6-mer frequency, TF over GST control)"
same,binding signal,ETV5,"1.12 fold enrichment (6-mer frequency, TF over GST control)"
same,binding signal,HSF1,"1.13 fold enrichment (6-mer frequency, TF over GST control)"
same,binding signal,SPIC,"1.2 fold enrichment (6-mer frequency, TF over GST control)"
same,binding signal,ELF4,"1.17 fold enrichment (6-mer frequency, TF over GST control)"
same,binding signal,ELK4,"1.17 fold enrichment (6-mer frequency, TF over GST control)"
same,binding signal,ETV2,"1.29 fold enrichment (6-mer frequency, TF over GST control)"
same,binding signal,ELF3,"1.15 fold enrichment (6-mer frequency, TF over GST control)"
same,binding signal,ETV1,"1.19 fold enrichment (6-mer frequency, TF over GST control)"
